PubChem BioAssay AID651724 (National Center for Advancing Translational Sciences (NCATS), 2012)
Among all 340,000 compounds or so, about 1,700 (0.5%) were called active. About 2% were inconclusive and are not listed. No stated cut-off is given here; in the data, active means activity change below about -65%; inconclusive means mostly about -30% to -63%; inactive means weaker than that. Only a selection was taken, and actives are over-represented in it overall.
On the % scale 0 is the no-effect control and ±100 the full control effect.

These molecules were tested on CtBP / adenovirus E1A interaction (AlphaScreen) (assay: qHTS Assay for Inhibitors of the CtBP/E1A Interaction). Settings: AlphaScreen GST-E1A/His-CtBP binding, 1536-well; hits give low values.
In short: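 In 5 uL wells, 23 nL compound meets equimolar GST-E1A and His-CtBP (5X stock 125 nM each) for 2 h, 37 °C. Beads (5X, 50 ug/mL) then 1 h, 37 °C, dark.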
For `O=C(CSc1nc2ccccc2o1)N1CCN(c2ccc(Cl)cc2)CC1`, the activity change was -0.51% (inactive).
`Cc1ccc(C(=O)N/C(=C\c2cccs2)C(=O)NCCc2ccccn2)cc1C` was tested, and the activity change was -19.9% (inactive).
`Cc1ccc(-n2ncc3c(Nc4cccc(C(=O)O)c4)ncnc32)cc1` was tested, and the activity change was -74.4% (active).
In the case of `O=S(=O)(NCCOc1cccc2cccnc12)c1ccc(F)cc1`, the activity change is reported as 6.61% (inactive).
With `Cc1nnc(N/N=C/C2CC=CCC2)[nH]c1=O` (stereo not drawn) the activity change was -19.9% (inactive).
With `CCCCCCCN=C(C)c1ccccc1O` the activity change was 2.02% (inactive).
For `CN(Cc1cn(Cc2ccc(C(F)(F)F)cc2)nn1)C1CN(Cc2cn(Cc3ccc(C(F)(F)F)cc3)nn2)S(=O)(=O)C1` (stereo not drawn), the activity change was 3.64% (inactive).
In the case of `COc1ccc(NC(=O)CCCNC(=O)Cn2cnc3sc4c(c3c2=O)CCCC4)cc1OC`, the activity change is reported as 20.4% (inactive).
For `CCOC(=O)C=Cc1ccc(C(=O)OCC)[nH]1`, the activity change was 1.94% (inactive).
For `COc1cccc(C(NC(C)=O)c2nc(-c3cnc4ccccc4c3)cs2)c1` (stereo not drawn), the activity change was -20.3% (inactive).
For `CCC(CC)C(C(=O)NC1CCCC1)N1CCN(c2cc(C)nc3ccccc23)CC1` (stereo not drawn), the activity change was 3.39% (inactive).
In the case of `NC(c1csc(NC(=O)Nc2ccccc2Oc2ccccc2)n1)c1ccccc1Cl` (stereo not drawn), the activity change is reported as -22.8% (inactive).
With `CCc1cc(=O)oc2c(C)c(OCC(=O)NCCN3CCOCC3)ccc12` the activity change was -6.07% (inactive).
`CCCCCNC(=O)C(c1ccc(OC)cc1)n1c(=O)c(-c2ccccc2)nc2ccccc21` (stereo not drawn) was tested, and the activity change was 0% (inactive).
For `COc1ccc(CC(=O)N/N=C(\C)c2ccccn2)cc1`, the activity change was -73.3% (active).
With `C[C@H]1CN([C@@H](C)CO)S(=O)(=O)c2ccc(Br)cc2O[C@H]1CN(C)C(=O)c1cnccn1` the activity change was 0.784% (inactive).
In the case of `CCc1nc2c(OCc3ccc(C(=O)OC)cc3)cccn2c1N(C)C(=O)C(C)C`, the activity change is reported as 0.85% (inactive).
For `Cc1ccc(NC(=O)/C(=C/c2ccc([N+](=O)[O-])cc2)NC(=O)c2ccccc2)cc1`, the activity change was 4.11% (inactive).
In the case of `O=C(CSc1cccc2cccnc12)N/N=C/c1cccnc1`, the activity change is reported as -93.9% (active).
`COC(=O)[C@@]12C[C@@H](CC(=O)N3CCC(c4ccccc4)CC3)C(=O)N(Cc3ccccc3)C1=CCC(C)(C)C2` was tested, and the activity change was 0.365% (inactive).
With `COc1ccc(C/C(C)=N/NC(=O)c2cc(C)oc2C)cc1` the activity change was 8.03% (inactive).
For `Cc1ccc(C(=O)Oc2coc(CSc3nnc(NC(=O)c4cccs4)s3)cc2=O)cc1C`, the activity change was -16.7% (inactive).
For `CCc1ccc(/C=N/NC(=O)c2nnn(-c3nonc3N)c2CN2CCc3ccccc32)cc1`, the activity change was -23.8% (inactive).
With `Cc1ccc(Cn2c(C)c3cnn(CC(=O)NCc4ccccn4)c(=O)c3c2C)cc1` the activity change was -24.7% (inactive).
`CSc1ccc(CN2CCC2(C)C(=O)NCc2ccccc2Br)cc1` (stereo not drawn) was tested, and the activity change was -8.98% (inactive).
For `Cc1cc([N+](=O)[O-])c(NC2CCCCC2)c([N+](=O)[O-])c1`, the activity change was -67.5% (active).
`C[C@@H]1CN([C@H](C)CO)C(=O)c2cc(Br)cnc2O[C@@H]1CN(C)Cc1cncnc1` was tested, and the activity change was -16.6% (inactive).
For `CC(C)c1cccc(C(C)C)c1Nc1cn[nH]c1`, the activity change was -13.7% (inactive).
`Cc1ccc(Nc2cc(C)nc3c(C)ccc([N+](=O)[O-])c23)cc1` was tested, and the activity change was -66.7% (active).
`CC1CCN(C(=O)CSc2nnc(-c3ccco3)n2N)CC1` was tested, and the activity change was 1.76% (inactive).
In the case of `COc1cccc(/C=N/Nc2ccc(S(=O)(=O)Nc3ccccc3C(=O)O)cc2[N+](=O)[O-])c1O`, the activity change is reported as -15.4% (inactive).
With `Cc1cccn2c(=O)c3cc(C(=O)NCCN4CCOCC4)c(=N)n(Cc4cccnc4)c3nc12` the activity change was -25.6% (inactive).
In the case of `Cc1cccc(C(=O)C(O)(c2ccccc2)C2CCCCC2=O)c1` (stereo not drawn), the activity change is reported as 3.76% (inactive).
For `S=c1[nH]nc(-c2cccs2)n1/N=C/c1cccs1`, the activity change was 0% (inactive).
For `COc1cc(NC(=O)c2cc(-c3ccc(F)cc3OC(C)C)n[nH]2)cc(OC)c1OC`, the activity change was -4.63% (inactive).
`O=C(NCCOc1ccccc1)c1ccccc1F` was tested, and the activity change was 0.486% (inactive).
For `Cc1cccc(C)c1NC(=S)N1CCCCCC1`, the activity change was 3.43% (inactive).
In the case of `COc1ccc(C(C)(C)C)cc1NC(=O)CN(C)C1=NS(=O)(=O)c2ccccc21`, the activity change is reported as 2.94% (inactive).
In the case of `COc1ccc(/C=N\NC(=O)c2sc(N)nc2C)cc1OC`, the activity change is reported as -68.1% (active).
`Cc1ccc(C(=O)Nc2ccc3c(c2)OCO3)cc1S(=O)(=O)N1CCCCC1` was tested, and the activity change was -66.6% (active).
For `CCOC(=O)c1cc(-c2sc(NC(=O)c3ccccc3)nc2C)n(-c2ccc(Br)cc2)n1`, the activity change was 0% (inactive).
With `COC(=O)[C@]12CCCCC=C1N(CCC1=CCCCC1)C(=O)[C@H](CC(=O)N1CCSCC1)C2` the activity change was -7.56% (inactive).
With `COCOc1cccc(CN2CCC(C)(Oc3ccc(SC)cc3)C2)c1` (stereo not drawn) the activity change was -22.6% (inactive).
In the case of `O=C(CSc1nc2cccc(F)c2c(=O)n1-c1ccccc1)Nc1ccc2c(c1)CCC2`, the activity change is reported as 8.09% (inactive).
For `Cc1cc(=O)[nH]c(N/N=C/c2c(C)nn(-c3ccccc3Cl)c2Cl)n1`, the activity change was 5.1% (inactive).
For `O=C(OCC(=O)N1CCCCCC1)c1cnc(Cl)c(Cl)c1`, the activity change was -78.7% (active).
With `CC(=O)Nc1cc(-c2cccc(CO)c2)cn2c(-c3cccc(C(F)(F)F)c3)cnc12` the activity change was 3.79% (inactive).
In the case of `CN1OC[C@@H]2CN(S(=O)(=O)c3cccc(C(F)(F)F)c3)[C@H](c3ccc(-c4cc5ccccc5o4)cc3)C[C@@H]21`, the activity change is reported as -21.8% (inactive).
For `Cc1cc([N+](=O)[O-])c(N2CCC[C@@H]2C(=O)O)c([N+](=O)[O-])c1`, the activity change was 4.03% (inactive).
`COc1c(O)ccc2c1CN1CCc3cc4c(cc3C1C2)OCO4` (stereo not drawn) was tested, and the activity change was -66.6% (active).
For `C#CCN(C[C@@H]1[C@@H](OC(=O)NC2CC2)[C@@H](OC(=O)NC2CC2)Cn2c(=O)ccc(=O)n21)S(=O)(=O)c1ccc(C)cc1`, the activity change was 3.71% (inactive).
With `O=C1c2ccccc2C(=O)N1CCCCCCN1C(=O)c2ccccc2C1=O` the activity change was 6.03% (inactive).
In the case of `OC[C@@H]1CN(Cc2ccc(-c3ccccc3)cc2)C[C@H](n2cnc3c(NC4CCCC4)ncnc32)O1`, the activity change is reported as -10.7% (inactive).
For `O=c1ccc2c(-c3ccccc3S(=O)(=O)O)c3ccc(O)c(O)c3oc-2c1O`, the activity change was -78.5% (active).
For `CCCCN1C[C@H](c2ccc(Br)cc2)[C@@H](CC(=O)Nc2ccc(Br)cc2)C1=O`, the activity change was -4.21% (inactive).
With `COc1ccc(OCC(=O)Nc2ccc(NC(=O)c3ccco3)c(C)c2)cc1` the activity change was -2.52% (inactive).
For `Cc1ccc(S(=O)(=O)n2oc(=O)c(C3CCCCC3)c2N)cc1`, the activity change was -69.5% (active).
With `CC1(C(=O)NCc2ccc3c(c2)OCO3)CCN1C(=O)Cc1cccc2ccccc12` (stereo not drawn) the activity change was -3.05% (inactive).
In the case of `NS(=O)(=O)c1ccc(CCNS(=O)(=O)c2cccc3cccnc23)cc1`, the activity change is reported as 3.18% (inactive).
For `CCOC(=O)c1cc(-c2sc(NC(=O)c3ccccc3)nc2C)n(Cc2ccccc2)n1`, the activity change was 0.44% (inactive).
For `C/C(=N\NC(=O)c1ccccc1F)c1ccccn1`, the activity change was -97.9% (active).
`O=C(COc1ccccc1F)NC1CC1` was tested, and the activity change was 8.72% (inactive).
In the case of `C[C@@H]1CN([C@@H](C)CO)C(=O)CCCn2nncc2CO[C@H]1CN(C)C(=O)Nc1ccc(C(F)(F)F)cc1`, the activity change is reported as -18.9% (inactive).
With `CC1(C(=O)NS(=O)(=O)c2ccc3ccccc3c2)CCN1C(=O)C1(c2ccc(Cl)cc2)CCC1` (stereo not drawn) the activity change was -4.19% (inactive).
For `Cc1ccc2cccc([N+](=O)[O-])c2n1`, the activity change was -11.4% (inactive).
`O=C(Nc1ccccc1)Oc1cccc2cccnc12` was tested, and the activity change was -90.3% (active).
`O=C1[C@H]2[C@@H](c3ccc(C(F)(F)F)cc3)N[C@]3(CCCN(Cc4ccc(Cl)cc4)C3=O)[C@H]2C(=O)N1Cc1ccccc1` was tested, and the activity change was 5.38% (inactive).
With `O=S(=O)(Nc1ccc2nc(-c3ccco3)[nH]c2c1)c1ccccc1` the activity change was -18.3% (inactive).
In the case of `O=C1c2cccc3cccc(c23)C(=O)N1CCCCCc1n[nH]c(=S)o1`, the activity change is reported as -82.2% (active).
For `O=C(CN1C(=O)C2C3C=CC(C3)C2C1=O)Nc1nc(-c2ccccn2)cs1` (stereo not drawn), the activity change was -80.4% (active).
For `CC(C)c1c(C(=O)N/N=C/c2ccccc2C(=O)O)nnn1-c1nonc1N`, the activity change was 18.7% (inactive).
For `COc1ccc(CC(=O)Nc2ccccc2NC(=O)c2ccco2)cc1OC`, the activity change was 5.07% (inactive).
`Cc1ccc(S(=O)(=O)NC2CCCCCC2)cc1` was tested, and the activity change was 10.7% (inactive).
`O=S1(=O)CCN(Cc2ccccc2)CC1` was tested, and the activity change was 7.73% (inactive).
`COc1ccc(C(=O)Nc2c(N)nc(SCC(=O)Nc3ccc(C(C)=O)cc3)[nH]c2=O)cc1` was tested, and the activity change was -2.12% (inactive).
With `Cc1ccc(NC(=O)CSc2nn3c(=O)c(C)nnc3s2)cc1Cl` the activity change was -85.4% (active).
`O=C(CC(CC(=O)c1ccccc1)c1ccco1)c1ccccc1` was tested, and the activity change was 4.89% (inactive).
With `Cc1ccc(NC(=O)CSc2nnc(CNC(=O)c3ccccc3F)o2)cc1Cl` the activity change was -15.1% (inactive).
For `O=C(NCc1ccco1)c1cccn2c(=O)c3c4c(sc3nc12)CCCC4`, the activity change was -12.2% (inactive).
For `CCCCCCN1CCN(C2CN(Cc3cn(CCCCCC)nn3)S(=O)(=O)C2)CC1` (stereo not drawn), the activity change was 0.678% (inactive).
In the case of `Cc1ccccc1C#CC1=CC(=O)CC(C)(C)C1`, the activity change is reported as 5.53% (inactive).
For `CNC(=S)N1CCN(c2ccccn2)CC1`, the activity change was 5.96% (inactive).
In the case of `COCCCNc1ccn2nc(-c3ccc(CC(C)C)cc3)cc2n1`, the activity change is reported as 4.88% (inactive).
For `COc1cccc(-c2cnc3c(NC(C)=O)cc(-c4cc(F)ccc4OC)cn23)c1`, the activity change was -20.8% (inactive).
In the case of `Cc1n[nH]c(=O)nc1N/N=C/c1cccs1`, the activity change is reported as -89.5% (active).
For `CCCCNC(=O)C[C@@H]1C[C@@]2(C(=O)OC)CC(C)(C)CC=C2N(Cc2ccco2)C1=O`, the activity change was 2.24% (inactive).
For `CCN(CC)C(=O)C1=C(C)N(Cc2ccc(F)cc2)C(=O)C(CC(=O)NCc2cccc3ccccc23)C1` (stereo not drawn), the activity change was -2.72% (inactive).
`O=C(CSc1nc2ccccc2o1)N/N=C/c1ccccc1C(=O)O` was tested, and the activity change was -92.7% (active).
